Assay results as given in PubChem BioAssay (NCATS).
Several values for one entry are separate records, joined by “and”; a condition that tells them apart may be missing. Equal values may be shown once. Inconclusive results are not listed. Entries that show only a call come without a potency. Values without a mark were called inactive. Activity calls are given as the source filed them. The call rests on the fitted dose curve; in most records, active means well fitted curve in the direction sought with a large enough effect; inconclusive means small, poorly fitted or top-dose-only effect, or another doubt; inactive means no such curve, though single readings can be large; an effect the other way counts as inactive or inconclusive. Square brackets hold non-standard residues; d marks the D form. Peptide text beside a SMILES is read from it. ξ: configuration not given here. ξLac(3-iPr) = CC(C)CC(O)C(=O)O; NMeV = CN[CH](C(=O)O)C(C)C; NMeA = CN[CH](C)C(=O)O; βAla = NCCC(=O)O

Legend:
[1] = target: Cellular tumor antigen p53 (Homo sapiens) (UniProt P04637); test: Primary qHTS for small molecule compounds that upregulate eGFP-tagged delta133p53alpha (in N-terminal) cells. (AID 2060322); conditions: NCI-H358 eGFP-delta133p53alpha fluorescence, 24 h; activation: stronger effect = higher value; further: nearly all actives have a fitted effect of over 75% in size; further: potency means the concentration at half of the fitted maximal effect;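 on activation: cells pre-induced with doxycycline then dosed without doxycycline; series mostly up to about 56 µM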
In short: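 NCI-H358 cells pre-induced 24 h with 10 ng/ml doxycycline for eGFP-delta133p53alpha, plated dox-free and exposed 24 h at 37C to titrated compounds. Fixed, Hoechst-stained; gated GFP peak intensity by laser scanning cytometry, normalized to DMSO (0%) and 57.5 uM 5-azacytidine (100%).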

[2] = target: Aldehyde dehydrogenase, mitochondrial (Homo sapiens) (UniProt P05091); test: qHTS for Inhibitors of the Aldehyde Dehydrogenase Family (ALDH2) Primary screen (AID 2061308); further: nearly all actives have a fitted effect of over 55% in size
[3] = target: Retinaldehyde dehydrogenase 3 (Homo sapiens) (UniProt P47895); test: qHTS for Inhibitors of the Aldehyde Dehydrogenase Family (ALDH1A3) Primary screen (AID 2061315)

Cellular tumor antigen p53 (Homo sapiens), sequence (P04637 whole entry, looked up): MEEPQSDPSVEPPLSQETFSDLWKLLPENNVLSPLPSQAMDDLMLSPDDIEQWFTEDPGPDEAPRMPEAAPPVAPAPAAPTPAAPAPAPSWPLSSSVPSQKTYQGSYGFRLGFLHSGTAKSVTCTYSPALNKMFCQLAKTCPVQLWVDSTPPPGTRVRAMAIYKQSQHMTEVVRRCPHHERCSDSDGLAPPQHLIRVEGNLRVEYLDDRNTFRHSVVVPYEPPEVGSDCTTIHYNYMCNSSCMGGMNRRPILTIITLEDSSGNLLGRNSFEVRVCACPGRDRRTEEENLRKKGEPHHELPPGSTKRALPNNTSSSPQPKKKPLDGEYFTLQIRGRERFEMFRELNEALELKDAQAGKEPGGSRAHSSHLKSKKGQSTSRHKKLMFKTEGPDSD

SMILES | activation [1] | Potency [2] | Potency [3] | Potency [1] | activity change, negative = inhibition [2] | activity change, negative = inhibition [3]
C=C[C@H]1[C@H](O[C@@H]2O[C@H](CO)[C@@H](O)[C@H](O)[C@H]2O)OC=C2C(=O)OCC[C@H]21 | 6.11% | inactive | inactive |  |  | 
CC(C)C1(OO)C=C2C(=O)CC3C(C)(C(=O)O)CCCC3(C)C2CC1 (configuration not stated) | 11.5% | inactive | inactive |  |  | 
CC(=O)O[C@H]1CN2CCC1CC2 | 5% | inactive | inactive |  |  | 
CCC(C)C1NC(=O)C2CCCN2C(=O)C(CC(C)C)OC(=O)CCNC(=O)C(C)N(C)C(=O)C(C(C)C)N(C)C1=O (configuration not stated) (cyclo([ξLac(3-iPr)]PI[NMeV][NMeA][βAla]); configuration not given here) | -7.14% | inactive | inactive |  |  | 
COc1ccc2c3c4n(c2c1)[C@@H](C=C(C)C)OOC(C)(C)C[C@@H]4N1C(=O)[C@@H]2CCCN2C(=O)[C@]1(O)[C@H]3OCC=C(C)C | 15.3% | inactive | inactive |  |  | 
CC(C)(O)/C=C/C(=O)[C@](C)(O)[C@H]1[C@H](O)C[C@@]2(C)[C@@H]3CC=C4[C@@H](C[C@H](O)C(=O)C4(C)C)[C@]3(C)C(=O)C[C@]12C |  | inactive | inactive | 4.65 µM (active) |  | 
CNC(=O)c1cc(C#N)cc(C)c1NC(=O)c1cc(Br)nn1-c1ncccc1Cl | 18.3% | inactive | inactive |  |  | 
CC1C/C=C/C(O)C(O)CC/C=C/c2cc(O)cc(O)c2C(=O)O1 (configuration not stated) | -10.7% | inactive | inactive |  |  | 
COc1ccsc1CNCC[C@@]1(c2ccccn2)CCOC2(CCCC2)C1 | -0.333% | inactive | inactive |  |  | 
O=C(O)CCCCCCNC1c2ccccc2CCc2ccccc21 | 5.67% | inactive | inactive |  |  | 
CC1CCCC(O)CC(=O)Cc2cc(O)cc(O)c2C(=O)O1 (configuration not stated) | 7.63% | inactive | inactive |  |  | 
Cc1ccc(Cn2nc(C(=O)N[C@@H]3C(C)(C)[C@@H]4CC[C@@]3(C)C4)cc2-c2ccc(Cl)c(C)c2)cc1 | -9.82% | inactive | inactive |  |  | 
CCC(C)(O)C1(C(=O)O)COC(=O)C1 (configuration not stated) | 6.25% | inactive | inactive |  |  | 
CC1=CC2OC3[C@H](O)C[C@@](C)([C@]34CO4)[C@@]2(CO)[C@H](O)C1=O (some centres not stated) |  | inactive | inactive | 23.9 µM (active) |  | 
CCCCCn1cc(C(=O)C2C(C)(C)C2(C)C)c2ccccc21 | -0.955% | inactive | inactive |  |  | 
COC(=O)[C@@]1(C)C(=O)C=C[C@]2(C)c3c(O)cc(C(C)C)cc3[C@H](O)[C@@H](OC(C)=O)C12 (some centres not stated) | -3.05% | inactive | inactive |  |  | 
CC(O)(c1ccccc1)C(Cc1ccc(Cl)cc1)n1cncn1 (configuration not stated) | -8.59% | inactive | inactive |  |  | 
C=C[C@H]1CN2CCC1C[C@H]2[C@H](O)c1ccnc2ccccc12 (some centres not stated) | -2.33% | inactive | inactive |  |  | 
COC1C=CC23c4cc5c(cc4COC2(O)CN(C)C3C1)OCO5 (configuration not stated) | -5.36% | inactive | inactive |  |  | 
C=CC(C)(C)C12C=C(O)C(=O)N3/C(=C\c4cnc[nH]4)C(=O)NC31N(OC)c1ccccc12 (configuration not stated) |  | inactive | inactive | 4.65 µM (active) |  | 
C=CCN1C[C@H](C)N([C@H](c2ccc(C(=O)N(CC)CC)cc2)c2cccc(OC)c2)C[C@H]1C | -16.4% and -0.333% |  |  |  | -7.89% [at 11.2 µM] | 6.9% [at 11.2 µM]
CC(=O)OC[C@]12C[C@H](O)C(C)=C[C@H]1O[C@@H]1[C@H](O)[C@@H](O)[C@@]2(C)[C@]12CO2 |  | inactive | inactive | 6.59 µM (active) |  | 
CCOC(=O)c1ccnc2cc(C(OCCN3CCCCC3)c3ccccc3Cl)sc12 (configuration not stated) | -5.67% | inactive | inactive |  |  | 
C[C@H]1C(=O)O[C@H]2[C@H](O)[C@]34C5OC(=O)[C@]3(O[C@@H]3OC(=O)[C@H](O)C34[C@H](C(C)(C)C)[C@H]5O)C12O (some centres not stated) | -12.2% | inactive | inactive |  |  | 
CC(=O)OC[C@]12C[C@H](OC(=O)CC(C)C)C(C)=C[C@H]1O[C@@H]1[C@H](O)C[C@@]2(C)[C@]12CO2 |  | inactive | inactive | 3.7 µM (active) |  | 
COC1=CC(=O)O[C@@H](/C=C/c2ccccc2)C1 | -10.7% | inactive | inactive |  |  | 
C/C=C(\C)C(=O)OC1C2C3(C)CCC(OC4CC(OC)C(OC5OC(C)C(O)C(OC)C5O)C(C)O4)CC3CCC23OC32CCC(C(C)=O)C2(C)C1OC(=O)/C(C)=C/C (configuration not stated) | 12.5% | inactive | inactive |  |  | 
COC(=O)N1CCN(C(=O)Cc2ccc(Cl)c(Cl)c2)[C@@H](CN2CCCC2)C1 | 1.91% | inactive | inactive |  |  | 
C/C=C1/CN2CC[C@]34C(=Nc5ccc(OC)cc53)C2C[C@@H]1C4(CO)C(=O)OC (some centres not stated) | -9.16% | inactive | inactive |  |  | 
